Assay results published in PubChem BioAssay AID1851 (National Center for Advancing Translational Sciences (NCATS), 2009).
In all, about 16,000 compounds went through this assay and about 5,700 (36%) were called active. About 24% were inconclusive and are not listed. This is one part of the list. Values without a mark were called inactive. Calls follow the shape of the dose curve; as a rule, active = well fitted curve in the direction sought with a large enough effect; inconclusive = small, poorly fitted or top-dose-only effect, or effect the other way; inactive = no such curve, though single readings can be large or run the other way.

target: Cytochrome P450 1A2 (Homo sapiens) (UniProt P05177); experiment: Cytochrome panel assay with activity outcomes; conditions: recombinant CYP, pro-luciferin dealkylation, luminescence, p450-cyp1a2; series mostly up to 57.1 µM; activity, negative = inhibition: at the top concentration
Sequence (P05177 whole entry, looked up): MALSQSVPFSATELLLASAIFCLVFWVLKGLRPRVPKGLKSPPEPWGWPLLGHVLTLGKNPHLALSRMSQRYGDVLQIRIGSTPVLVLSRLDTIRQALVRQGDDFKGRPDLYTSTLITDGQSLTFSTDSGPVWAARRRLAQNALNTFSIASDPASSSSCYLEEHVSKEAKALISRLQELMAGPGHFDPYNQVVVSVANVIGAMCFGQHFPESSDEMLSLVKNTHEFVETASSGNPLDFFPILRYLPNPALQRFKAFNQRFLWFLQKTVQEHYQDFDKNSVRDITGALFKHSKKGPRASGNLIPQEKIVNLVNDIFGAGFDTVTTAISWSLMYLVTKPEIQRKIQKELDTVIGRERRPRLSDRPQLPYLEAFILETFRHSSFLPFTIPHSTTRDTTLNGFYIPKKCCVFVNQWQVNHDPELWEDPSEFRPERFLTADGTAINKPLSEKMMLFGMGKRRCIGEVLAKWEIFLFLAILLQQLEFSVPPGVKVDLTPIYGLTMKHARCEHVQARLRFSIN
% is scaled to controls: 0 for no effect and ±100 for the full control effect.

Q: Which “activity, negative = inhibition” value does the source give for Oc1ccc2c3c1O[C@@H]1c4[nH]c5c(c4C[C@@]4(O)[C@@H](C2)N(CC2CC2)CC[C@]314)C[C@]1(O)[C@@H]2Cc3ccc(O)c4c3[C@@]1(CCN2CC1CC1)[C@H]5O4 here?
A: The value was -5.25%.

Q: For N[C@H](CCCCCP(=O)(O)O)C(=O)O, which “activity, negative = inhibition” value is on record?
A: Its value is -15.1%.

Q: How did the activity, negative = inhibition turn out when C=C(C)c1ccccc1 (tested in a mixture with another compound) was run?
A: Its activity, negative = inhibition is -19.6% [at 2.29 µM].

Q: CC(C)[N+](C)(CCC(C(N)=O)(c1ccccc1)c1ccccc1)C(C)C was tested. Which AC50 did it give?
A: Its AC50 is “inactive”.

Q: How did the AC50 turn out when C[C@H](N)Cc1c[nH]c2ccc(O)cc12 was run?
A: The AC50 was “inactive”.

Q: COC(=O)[C@H]1[C@H](c2ccccc2)C(=O)[C@@]2(O)c3ccccc3O[C@@]12c1ccccc1 was tested. Which “activity, negative = inhibition” value did it give?
A: Its value is -5.65% [at 11.4 µM].

Q: With S=C(S)N1CCCC1 as the compound, how does the AC50 read?
A: Its AC50 is 31600 nM (active).

Q: For CC(=O)c1ccc2c(c1)N(CCCN(C)C)c1ccccc1S2, which AC50 is on record?
A: Its AC50 is 1580 nM (active).

Q: How did the activity, negative = inhibition turn out when NS(=O)(=O)c1ccc(-c2ccc([As](=O)(O)O)cc2)cc1 was run?
A: Its activity, negative = inhibition is -0.225% [at 11.4 µM].

Q: How did the AC50 turn out when COc1c2c(cc3c1OCO3)CCN(C)C2 was run?
A: Its AC50 is 2000 nM (active).

Q: For Cn1cc(C(=O)C(=O)N[C@H]2CN3CCC2CC3)c2ccccc21, which AC50 is on record?
A: Its AC50 is 15800 nM (active).

Q: How did the “activity, negative = inhibition” value turn out when CC[N+](C)(C)c1cccc(O)c1 was run?
A: The value was -7.54%.

Q: How did the activity, negative = inhibition turn out when C[N+]1([O-])[C@@H]2CC[C@H]1CC(OC(=O)[C@@H](CO)c1ccccc1)C2 (stereo partly drawn) was run?
A: The activity, negative = inhibition was 0.733% [at 25.6 µM].

Q: CCS(=O)(=O)Nc1cccc(C(=C2CCCCC2)c2cnc[nH]2)c1 was tested. Which AC50 did it give?
A: The AC50 was 316 nM (active).

Q: CCCCCCCC/C=C\CCCCCCCC(N)=O was tested. Which AC50 did it give?
A: The AC50 was 6310 nM (active).

Q: How did the activity, negative = inhibition turn out when CCC1(CC)C(=O)C=CNC1=O was run?
A: Its activity, negative = inhibition is -8.09% [at 25.6 µM].

Q: How did the “activity, negative = inhibition” value turn out when CC(C)CNC(=S)NC1CC2CCCC(C1)N2Cc1ccco1 (stereo not drawn) was run?
A: Its value is 4.27%.

Q: Which “activity, negative = inhibition” value does the source give for C[C@H](CN(C)C)C(C#N)(c1ccccc1)c1ccccc1 here?
A: Its value is -3.45% [at 2.29 µM].

Q: NC[C@H](CS(=O)(=O)O)c1ccc(Cl)cc1 was tested. Which AC50 did it give?
A: Its AC50 is “inactive”.

Q: Which activity, negative = inhibition does the source give for COc1ccc(C(=O)O[C@H]2CC[C@@]3(C)[C@H]4CC[C@H]5[C@]3(C[C@]3(O)[C@H]6CN7C[C@H](C)CC[C@H]7[C@](C)(O)[C@]6(O)[C@H](O)C[C@]53O)O[C@]24O)cc1OC here?
A: Its activity, negative = inhibition is -20.9% [at 2.29 µM].

Q: Which “activity, negative = inhibition” value does the source give for C[C@@H]1C(=O)O[C@@H]2C[C@]34[C@H]5C[C@@H](C(C)(C)C)[C@@]36[C@@H](OC(=O)[C@@H]6O)O[C@@]4(C(=O)O5)[C@@]12O here?
A: Its value is -6.3% [at 25.6 µM].

Q: CCc1ccccc1NC(=S)NC1CC2CCC(C1)N2Cc1ccco1 (stereo not drawn) was tested. Which “activity, negative = inhibition” value did it give?
A: Its value is 6.19%.

Q: O=[As](O)(O)c1ccc(N=Nc2ccc(O)cc2)cc1 was tested. Which “activity, negative = inhibition” value did it give?
A: Its value is -14.5% [at 11.4 µM].

Q: For CCN1C[C@]2(C)CC[C@@H](O)[C@]34[C@@H]5CC6[C@@H](OC)C[C@@](O)([C@H]5[C@@H]6O)[C@@H](C[C@@H]23)[C@H]14, which “activity, negative = inhibition” value is on record?
A: Its value is -9.03%.

Q: For Oc1cccc2cccnc12, which “activity, negative = inhibition” value is on record?
A: Its value is -20% [at 11.4 µM].

Q: Which activity, negative = inhibition does the source give for CNC[C@H](O)c1ccc(O)cc1 here?
A: The activity, negative = inhibition was -7.35% [at 25.6 µM].

Q: COc1cc2c(c(OC)c1OC)-c1ccc(O)c(=O)cc1[C@H](N)CC2 was tested. Which AC50 did it give?
A: The AC50 was “inactive”.

Q: For CC(=O)OC1N=C(c2ccccc2)c2cc(Br)ccc2N(C)C1=O (stereo not drawn), which “activity, negative = inhibition” value is on record?
A: Its value is -4.73%.

Q: Which activity, negative = inhibition does the source give for CC(=O)OCC(=O)[C@@H]1CC[C@H]2[C@H]3CC[C@H]4C[C@@H](O)CC[C@]4(C)[C@@H]3C(=O)C[C@@]12C here?
A: The activity, negative = inhibition was -3.59% [at 25.6 µM].

Q: How did the “activity, negative = inhibition” value turn out when c1csc(CN2CC3(CCNCC3)C2)n1 was run?
A: The value was 12.5%.

Q: CC(C)CCC1(CCN)C(=O)NC(=O)NC1=O was tested. Which activity, negative = inhibition did it give?
A: The activity, negative = inhibition was -13.1% [at 11.4 µM].

Q: For C[C@@]12CC[C@H]3[C@H](CC=C4C[C@@H](O)CC[C@@]43C)[C@@H]1CC[C@@H]2N(CCO)CCO, which “activity, negative = inhibition” value is on record?
A: Its value is -4.6% [at 11.4 µM].

Q: For Cc1cccc([C@H](C)c2cnc[nH]2)c1C, which AC50 is on record?
A: The AC50 was 158 nM (active).

Q: How did the AC50 turn out when Fc1ccc(CCNCc2ccc(Cl)c(Cl)c2)cc1 was run?
A: Its AC50 is 2240 nM (active).

Q: With CN1C(=O)C(=Cc2ccc(N3CCCCC3)o2)C(=O)N(C)C1=S as the compound, how does the AC50 read?
A: The AC50 was 1580 nM (active).

Q: COC(=O)C(O)(c1c(C)[nH]c2ccccc12)C(F)(F)F (stereo not drawn) was tested. Which AC50 did it give?
A: Its AC50 is 15800 nM (active).

Q: CCCCc1nc2ccccc2c(=O)n1-c1ccc(Cl)cc1[N+](=O)[O-] was tested. Which “activity, negative = inhibition” value did it give?
A: The value was -25.1%.

Q: O=C(c1ccccc1F)c1cn(CC(=O)N2CCOCC2)c2ccccc12 was tested. Which “activity, negative = inhibition” value did it give?
A: Its value is 0.466%.

Q: C[C@@]12CC[C@H]3[C@@H](CCC4=C(O)C(=O)CC[C@]43C)[C@H]1CCC2=O was tested. Which “activity, negative = inhibition” value did it give?
A: Its value is -8.41%.

Q: Cc1cccc(NC(=S)NC2CC3CCCC(C2)N3Cc2cccs2)c1 (stereo not drawn) was tested. Which “activity, negative = inhibition” value did it give?
A: The value was -15.8%.

Q: How did the AC50 turn out when C[C@@H]1Cc2cc3c(cc2C(c2ccc(N)cc2)=NN1)OCO3 was run?
A: Its AC50 is 5010 nM (active).

Q: How did the “activity, negative = inhibition” value turn out when Cc1o[nH]c(=O)c1C[C@@H](N)C(=O)O was run?
A: The value was -5.8%.

Q: How did the “activity, negative = inhibition” value turn out when CNCCCc1ccccc1 was run?
A: The value was -2.27%.

Q: For CNCC/C=C\c1cccnc1, which AC50 is on record?
A: Its AC50 is “inactive”.

Q: COc1ccc(C(=O)OC2C[C@H]3CC[C@@H](C2)N3C)cc1OC (stereo partly drawn) was tested. Which activity, negative = inhibition did it give?
A: The activity, negative = inhibition was -6.56% [at 25.6 µM].

Q: COc1cc2ccccc2c2cc([N+](=O)[O-])oc12 was tested. Which AC50 did it give?
A: The AC50 was 126 nM (active).

Q: With C=CCN1C(=O)c2ccccc2Sc2ccc(C(=O)N3CCC4(CC3)OCCO4)cc21 as the compound, how does the AC50 read?
A: Its AC50 is “inactive”.

Q: Which “activity, negative = inhibition” value does the source give for O=c1[nH]c(=O)n(CCC2=CCCCC2)c(O)c1C=Nc1cccc(F)c1 here?
A: Its value is -0.302%.
